Test systems include NCI-H23 lung; NCI-H226 lung; NCI-H322M lung; HOP-62 NSCLC; NCI-H460 lung; NCI-H522 lung; A549/ATCC NSCLC; 786-0 renal; COLO 205 colon; DU-145 prostate; K-562 leukemia; MDA-MB-231 breast; RXF 393 renal; SF-268 CNS; SF-295 CNS; SF-539 CNS; UACC-257 melanoma; M14 melanoma; MALME-3M melanoma.
Common to all, as to assay: NCI-60 one-dose screen, 48 h (100 = growth as untreated, 0 = no growth, -100 = all killed)
What all share (details): 10 µM unless noted

Compounds without any hit were thinned out: in the full panel of roughly 83,000, 20% have a hit.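 96-well plates, one dose, 48 hours. Percent growth reported; active if below 10.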 Unmarked numbers belong to inactive results. The source made the active and inactive calls.

`NC(N)=Nc1ccc(Oc2cccc(Nc3ccc(Cl)c(C(F)(F)F)c3)c2)cn1`: the growth in the assay with NCI-H23 lung was -65.6% (active); in the assay with NCI-H226 lung it was -48.8% (active); in the assay with NCI-H322M lung it was -25.9% (active); with HOP-62 NSCLC it was -51.2% (active); with NCI-H460 lung, -76.2% (active); with NCI-H522 lung, -59.5% (active). In addition, the growth with A549/ATCC NSCLC is -24.1% (active); with 786-0 renal, -46.3% (active); in the assay with COLO 205 colon it was -75.9% (active); with DU-145 prostate, -93.4% (active); with K-562 leukemia it was -43.5% (active); in the assay with MDA-MB-231 breast, -58.1% (active). The growth in the assay with RXF 393 renal is -3.9% (active); with SF-268 CNS, 17.7%; in the assay on SF-295 CNS, -84.7% (active); in the assay on SF-539 CNS it was 15.9%; in the assay with UACC-257 melanoma, -26.1% (active); in the assay with M14 melanoma, -62.4% (active).
Regarding `NC(=O)c1cccc(C#CCNC[C@H]2C[C@@H](n3ccc4c(Cl)ncnc43)[C@H](O)[C@@H]2O)c1`, the growth is 99% in the assay on NCI-H23 lung; 99.1% with NCI-H226 lung; 94.2% in the assay with NCI-H322M lung; 106% with HOP-62 NSCLC; 113% with NCI-H460 lung; 97.3% in the assay on NCI-H522 lung. The growth is 101% in the assay with A549/ATCC NSCLC; 101% with 786-0 renal; 108% with DU-145 prostate; 111% with K-562 leukemia; 101% in the assay with MDA-MB-231 breast; 107% in the assay with RXF 393 renal. For the same molecule, the growth in the assay with SF-268 CNS is 102%; in the assay with SF-295 CNS it was 105%; in the assay on SF-539 CNS, 98.9%; in the assay on UACC-257 melanoma, 98.2%; in the assay on M14 melanoma it was 104%.
As for `CCO/C=N/C1=C(C#N)C(c2ccc(F)cc2)c2sc3c(C)cccc3c2O1` (stereo unspecified), the growth in the assay on NCI-H23 lung is 27.1%; in the assay with NCI-H226 lung, 54.3%; in the assay with NCI-H322M lung, 37.6%; with HOP-62 NSCLC, 28.3%; in the assay with NCI-H460 lung it was 4.32% (active); in the assay on NCI-H522 lung, 7.88% (active). Besides, the growth was 22.4% in the assay on A549/ATCC NSCLC; 20.2% in the assay with 786-0 renal; 15.5% with COLO 205 colon; 12.4% in the assay with DU-145 prostate; 10.4% in the assay on K-562 leukemia; 17.8% in the assay with MDA-MB-231 breast. The growth was 0.223% (active) in the assay on RXF 393 renal; 38.3% in the assay with SF-268 CNS; -6.89% (active) with SF-295 CNS; -10.1% (active) in the assay on SF-539 CNS; 69% in the assay with UACC-257 melanoma; 3.68% (active) in the assay on M14 melanoma.
In the case of `CC(C)(C)c1ccc(CC(=O)Nc2sc3c(c2C(N)=O)CCC(=O)C3)cc1`, the growth with NCI-H23 lung was 7.26% (active); in the assay on NCI-H226 lung it was 11.4%; with NCI-H322M lung, 44%; in the assay with HOP-62 NSCLC it was 30.5%; with NCI-H460 lung, 6.79% (active); in the assay on NCI-H522 lung, -49.3% (active). The growth in the assay with A549/ATCC NSCLC was 17.1%; in the assay on 786-0 renal, 29.1%; in the assay on COLO 205 colon, -34.4% (active); in the assay with DU-145 prostate, 26.4%; in the assay with MDA-MB-231 breast, -20.2% (active); in the assay on RXF 393 renal, -12.5% (active). Besides, the growth in the assay on SF-268 CNS is 26%; with SF-295 CNS, 10.1%; in the assay on SF-539 CNS, -36.4% (active); in the assay on UACC-257 melanoma, -10.8% (active); in the assay with M14 melanoma, 7.16% (active).
With `N#Cc1ccccc1Cn1c2nc(=N)c3ccccc3c-2nc2ccccc21`, the growth in the assay with NCI-H23 lung is 52.4%; in the assay on NCI-H226 lung, 61.3%; with NCI-H322M lung it was 66%; with HOP-62 NSCLC it was 62.2%; in the assay with NCI-H460 lung, 22.1%; in the assay with NCI-H522 lung, 59.7%. In addition, the growth in the assay on A549/ATCC NSCLC is 44.3%; in the assay on 786-0 renal, 80.3%; with COLO 205 colon, 3.63% (active); with DU-145 prostate it was 60.3%; in the assay on MDA-MB-231 breast, 41.8%; in the assay with RXF 393 renal it was 54.3%. Besides, the growth is 74.3% in the assay with SF-268 CNS; 52% in the assay on SF-295 CNS; 82.6% in the assay with SF-539 CNS; 41.8% in the assay on UACC-257 melanoma; 70% in the assay with M14 melanoma.
Consider `NC(N)=Nc1ccc(Oc2cccc(Nc3cccc(C(F)(F)F)c3)c2)cn1`, for which the growth is -2.6% (active) with NCI-H23 lung; 20.1% with NCI-H226 lung; 14.7% in the assay on NCI-H322M lung; 3.3% (active) in the assay on HOP-62 NSCLC; -76.8% (active) in the assay on NCI-H460 lung; -34.6% (active) with NCI-H522 lung. The growth in the assay with A549/ATCC NSCLC was 35.8%; in the assay on 786-0 renal, 33.7%; in the assay with COLO 205 colon it was -47.3% (active); in the assay with DU-145 prostate, -10.7% (active); in the assay with K-562 leukemia, -47.3% (active); in the assay with MDA-MB-231 breast, 12%. For the same molecule, the growth was 2.79% (active) in the assay on RXF 393 renal; 49.3% in the assay on SF-268 CNS; -86.1% (active) in the assay with SF-295 CNS; 70.8% in the assay with SF-539 CNS; 25.8% in the assay with UACC-257 melanoma; 5.01% (active) with M14 melanoma.
For the molecule `O=C(NNc1nc2cc(F)ccc2n2cccc12)c1ccncn1`, the growth with NCI-H23 lung was 30%; with NCI-H226 lung it was 13.2%; in the assay with NCI-H322M lung it was 31.7%; in the assay with HOP-62 NSCLC it was 20.5%; in the assay with NCI-H460 lung, 9.08% (active); with NCI-H522 lung, -6.6% (active). Further, the growth is 14.7% with A549/ATCC NSCLC; 11% with 786-0 renal; 18.6% in the assay on DU-145 prostate; 14.6% with K-562 leukemia; 27.6% in the assay with MALME-3M melanoma; 41.1% in the assay on MDA-MB-231 breast. Moreover, the growth in the assay with RXF 393 renal was 30.3%; with SF-268 CNS, 19.6%; with SF-295 CNS it was 12.1%; with SF-539 CNS, 4.41% (active); in the assay with UACC-257 melanoma, 5.01% (active); in the assay with M14 melanoma, 1.55% (active).
As for `CCO/C=N/C1=C(C#N)C(c2ccc(OC)cc2)c2sc3c(C)cccc3c2O1` (stereo unspecified), the growth is 25.4% in the assay with NCI-H23 lung; 57% in the assay with NCI-H226 lung; 45.7% with NCI-H322M lung; 40.8% in the assay on HOP-62 NSCLC; 9.13% (active) in the assay with NCI-H460 lung; -3.87% (active) in the assay on NCI-H522 lung. Further, the growth with A549/ATCC NSCLC was 27.3%; in the assay with 786-0 renal, 40.8%; in the assay on DU-145 prostate it was 22%; in the assay on K-562 leukemia it was 12.6%; in the assay with MALME-3M melanoma, 60.6%; in the assay on MDA-MB-231 breast, 27.5%. Besides, the growth was -23.9% (active) with RXF 393 renal; 54.1% with SF-268 CNS; 1.06% (active) with SF-295 CNS; -11.6% (active) in the assay on SF-539 CNS; 88.7% with UACC-257 melanoma; 5.22% (active) in the assay with M14 melanoma.

For the origin of these results see PubChem BioAssay (NCI).
